# Source: PubChem BioAssay AID1159580 (chemical genetic matrix, 2015)
# Where “and” joins values, the source holds several entries; their conditions need not be identical. Identical values can stand only once. Hit rate of the full screen: of about 5,500 compounds, about 2,000 (36%) were called active. Inconclusive results (about 18%) are left out. This is one part of the list. Values without a mark were called inactive. No stated cut-off is given here; in the data, active means normalized growth mostly below about 0.91 (no sharp cut-off); inconclusive means no clear call, values can overlap the other calls; inactive means mostly above about 0.92.
# Assay: chemical genetic growth profiling, strain panel (AID 1159580);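 further: tested at 20 µM; growth read once vehicle control cultures reached saturation at 30 °C; 1 = growth at the plate median or of vehicle wells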
# Details: S. cerevisiae deletion strains, growth OD
compound,measurement,setting,value
COC(=O)C(C)c1ccc(C(=O)c2cccs2)cc1 (stereo unspecified),normalized growth,"locus YAL013W, strain DEP1, stronger effect = lower value",0.998
same,normalized growth,"locus YAL021C, strain ccr4, stronger effect = lower value",1.01
same,normalized growth,"locus YAL026C, strain drs2, stronger effect = lower value",0.988
same,normalized growth,"locus YAL030W, strain snc1, stronger effect = lower value",1.01
same,normalized growth,"locus YBL061C, strain skt5, stronger effect = lower value",1.01
same,normalized growth,"locus YBR009C, strain hhf1, stronger effect = lower value",1
same,normalized growth,"locus YBR021W, strain FUR4, stronger effect = lower value",0.971
same,normalized growth,"locus YBR023C, strain chs3, stronger effect = lower value",1.01
same,normalized growth,"locus YBR171W, strain sec66, stronger effect = lower value",1.01
same,normalized growth,"locus YBR229C, strain ROT2, stronger effect = lower value",0.998
same,normalized growth,"locus YBR231C, strain swc5, stronger effect = lower value",1.02
same,normalized growth,"locus YBR279W, strain paf1, stronger effect = lower value",1
same,normalized growth,"locus YCL011C, strain gbp2, stronger effect = lower value",1
same,normalized growth,"locus YCL016C, strain dcc1, stronger effect = lower value",1
same,normalized growth,"locus YCL029C, strain bik1, stronger effect = lower value",0.96
same,normalized growth,"locus YCL061C, strain MRC1, stronger effect = lower value",1.01
same,normalized growth,"locus YCL069W, strain vba3, stronger effect = lower value",1.01
same,normalized growth,"locus YCR088W, strain abp1, stronger effect = lower value",1
same,normalized growth,"locus YDL005C, strain med2, stronger effect = lower value",1.01
same,normalized growth,"locus YDL035C, strain GPR1, stronger effect = lower value",0.957
same,normalized growth,"locus YDL040C, strain nat1, stronger effect = lower value",1.01
same,normalized growth,"locus YDL074C, strain BRE1, stronger effect = lower value",0.981
same,normalized growth,"locus YDL101C, strain DUN1, stronger effect = lower value",1.01
same,normalized growth,"locus YDL134C, strain PPH21, stronger effect = lower value",0.996
same,normalized growth,"locus YDL185W, strain tfp1, stronger effect = lower value",0.939
same,normalized growth,"locus YDL192W, strain arf1, stronger effect = lower value",0.951
same,normalized growth,"locus YDR001C, strain nth1, stronger effect = lower value",1.02
same,normalized growth,"locus YDR069C, strain doa4, stronger effect = lower value",1.02
same,normalized growth,"locus YDR101C, strain arx1, stronger effect = lower value",0.975
same,normalized growth,"locus YDR137W, strain rgp1, stronger effect = lower value",1
same,normalized growth,"locus YDR150W, strain NUM1, stronger effect = lower value",0.985
same,normalized growth,"locus YDR159W, strain sac3, stronger effect = lower value",1.02
same,normalized growth,"locus YDR162C, strain NBP2, stronger effect = lower value",0.998
same,normalized growth,"locus YDR195W, strain ref2",0.993
same,normalized growth,"locus YDR297W, strain sur2, stronger effect = lower value",1.01
same,normalized growth,"locus YDR318W, strain mcm21, stronger effect = lower value",0.907 (active)
same,normalized growth,"locus YDR334W, strain swr1, stronger effect = lower value",1.01
same,normalized growth,"locus YDR335W, strain msn5, stronger effect = lower value",0.997
same,normalized growth,"locus YDR388W, stronger effect = lower value",0.973
same,normalized growth,"locus YDR392W, strain spt3, stronger effect = lower value",0.999
same,normalized growth,"locus YDR502C, strain sam2, stronger effect = lower value",0.959
same,normalized growth,"locus YEL003W, strain gim4, stronger effect = lower value",1.01
same,normalized growth,"locus YEL037C, strain rad23, stronger effect = lower value",1
same,normalized growth,"locus YEL061C, strain CIN8 (second series), stronger effect = lower value",1.01
same,normalized growth,"locus YEL061C, strain CIN8, stronger effect = lower value",0.991
same,normalized growth,"locus YER015W, strain faa2, stronger effect = lower value",1.01
same,normalized growth,"locus YER016W, strain bim1, stronger effect = lower value",1
same,normalized growth,"locus YER110C, stronger effect = lower value",0.955
same,normalized growth,"locus YER111C, strain swi4, stronger effect = lower value",1.01
same,normalized growth,"locus YER155C, strain BEM2 (second series), stronger effect = lower value",1.01
same,normalized growth,"locus YER155C, strain BEM2, stronger effect = lower value",0.997
same,normalized growth,"locus YER167W, strain BCK2, stronger effect = lower value",0.956
same,normalized growth,"locus YFR010W, strain ubp6, stronger effect = lower value",1.01
same,normalized growth,"locus YGL078C, strain dbp3, stronger effect = lower value",0.968
same,normalized growth,"locus YGL086W, strain mad1, stronger effect = lower value",0.92 (active)
same,normalized growth,"locus YGL167C, strain pmr1, stronger effect = lower value",1.01
same,normalized growth,"locus YGL173C, strain kem1, stronger effect = lower value",1.02
same,normalized growth,"locus YGL227W, strain vid30, stronger effect = lower value",1.01
same,normalized growth,"locus YGL240W, strain doc1, stronger effect = lower value",1
same,normalized growth,"locus YGL248W, strain PDE1, stronger effect = lower value",0.998
same,normalized growth,"locus YGL253W, strain hxk2, stronger effect = lower value",1
same,normalized growth,"locus YGR078C, strain PAC10, stronger effect = lower value",0.995
same,normalized growth,"locus YGR135W, strain pre9, stronger effect = lower value",0.946
same,normalized growth,"locus YGR229C, strain SMI1, stronger effect = lower value",0.96
same,normalized growth,"locus YGR252W, strain gcn5, stronger effect = lower value",0.934
same,normalized growth,"locus YHR013C, strain ard1, stronger effect = lower value",1.01
same,normalized growth,"locus YHR027C, strain rpn1, stronger effect = lower value",1.01
same,normalized growth,"locus YHR030C, strain SLT2, stronger effect = lower value",0.991 and 0.936
same,normalized growth,"locus YHR079C, strain IRE1 (second series), stronger effect = lower value",0.968
same,normalized growth,"locus YHR079C, strain IRE1, stronger effect = lower value",0.949
same,normalized growth,"locus YHR094C, strain hxt1, stronger effect = lower value",0.947
same,normalized growth,"locus YHR129C, strain ARP1, stronger effect = lower value",0.999
same,normalized growth,"locus YHR142W, strain chs7, stronger effect = lower value",0.991
same,normalized growth,"locus YHR200W, strain rpn10, stronger effect = lower value",0.954
same,normalized growth,"locus YIL066C, strain RNR3, stronger effect = lower value",0.977
same,normalized growth,"locus YIL073C, strain SPO22, stronger effect = lower value",0.851
same,normalized growth,"locus YIR030C, strain dcg1, stronger effect = lower value",0.957
same,normalized growth,"locus YJL092W, strain hpr5, stronger effect = lower value",1
same,normalized growth,"locus YJL095W, strain BCK1 (second series), stronger effect = lower value",1.01
same,normalized growth,"locus YJL095W, strain BCK1, stronger effect = lower value",1.01 and 0.972
same,normalized growth,"locus YJL115W, strain asf1, stronger effect = lower value",1.03
same,normalized growth,"locus YJL129C, strain trk1, stronger effect = lower value",1.04
same,normalized growth,"locus YJL134W, strain LCB3, stronger effect = lower value",0.991
same,normalized growth,"locus YJL154C, strain vps35, stronger effect = lower value",1
same,normalized growth,"locus YJL164C, strain tpk1, stronger effect = lower value",0.998
same,normalized growth,"locus YJL166W, strain qcr8, stronger effect = lower value",1
same,normalized growth,"locus YJL168C, strain set2, stronger effect = lower value",0.973
same,normalized growth,"locus YJL187C, strain SWE1 (second series), stronger effect = lower value",1
same,normalized growth,"locus YJL187C, strain SWE1, stronger effect = lower value",1.01
same,normalized growth,"locus YJR043C, strain POL32, stronger effect = lower value",0.972
same,normalized growth,"locus YJR066W, strain TOR1, stronger effect = lower value",0.982
